Columns and labels:
Assay in all cases: PBM binding z-score (relative to random genomic background probes); higher = stronger binding; sequences stand for … in GC…GCGATTGACAGCGTAGAATGAAGG
[1] = test system: FXR:RXRa (NR concentration 270 nM, RXRa partner concentration 90 nM)
Procedure, shortened: (§1)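 For binding z-scores, the reference was random background probes on custom Agilent 4×180K protein-binding microarrays. These arrays were incubated 1 h with ligand-free nuclear receptor dimers in PBS pH 7.4, 2% milk, 0.02% Triton X-100, 1 mM DTT, 0.2 mg/mL BSA and 0.4 mg/ml salmon testes DNA. Fluorescence was scanned after antibody detection of each partner (one per run) and regression-normalized.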

[2] = test system: LXRa:RXRa (NR concentration 270 nM, RXRa partner concentration 90 nM)
Procedure, shortened: as §1

[3] = test system: LXRa homodimer (NR concentration 270 nM)
Procedure, shortened: as §1

[4] = test system: LXRb:RXRa (NR concentration 270 nM, RXRa partner concentration 90 nM)
Procedure, shortened: as §1

[5] = test system: LXRb homodimer (NR concentration 270 nM)
Procedure, shortened: as §1

[6] = test system: PPARa:RXRa (NR concentration 270 nM, RXRa partner concentration 90 nM)
Procedure, shortened: as §1

[7] = test system: PPARg:RXRa (NR concentration 180 nM, RXRa partner concentration 90 nM)
Procedure, shortened: as §1

[8] = test system: PPARg:RXRa 270nM:90nM, anti-RXR (NR concentration 270 nM, RXRa partner concentration 90 nM)
Procedure, shortened: as §1

[9] = test system: PPARg:RXRa 30nM:10nM, anti-RXR (NR concentration 30 nM, RXRa partner concentration 10 nM)
Procedure, shortened: as §1

[10] = test system: PPARg:RXRa 90nM:30nM, anti-RXR (NR concentration 90 nM, RXRa partner concentration 30 nM)
Procedure, shortened: as §1

Sequence	PBM binding z-score [1]	PBM binding z-score [2]	PBM binding z-score [3]	PBM binding z-score [4]	PBM binding z-score [5]	PBM binding z-score [6]	PBM binding z-score [7]	PBM binding z-score [8]	PBM binding z-score [9]	PBM binding z-score [10]
AGAATGAGGTTAAGCTCAGGGAAACAGAATACAT	2.88	1.94	-0.491	1.79	-0.626	3.77	2.4	2.58	0.895	1.48
CCTTACGTGTCACTGACAGGTTATAGCATTTGGA	0.791	1.07	0.634	1.18	0.446	1.29	0.601	0.469	0.356	0.704
GCTCGGAGGACAAGGGCAGAGCTTTGTCCGTAGA	-0.487	-0.674	-0.975	-1.04	-1.47	-0.451	-0.879	-0.532	-1.18	-0.777
CGAACTAGGTCAGAAGAGGACAGTGAAGGATGAT	1.71	1.24	-0.161	0.331	-0.576	3.14	5.79	4.62	2.29	4.02
CGTCCAAGGACAGAGAGGTCAGTGAATGCCGAGT	1.59	1.6	1.09	1.72	-0.627	2.13	0.584	0.665	-0.328	-0.223
CCTCGGAGGACCGAAGGTCAGAGCTGTCCGCTTT	0.789	1.42	-0.056	0.863	-1.03	1.61	-0.382	1.16	-0.716	0.325
TTACCAAGGTGAGCTGAGGTCATTGATCCAACTC	4.44	4.36	2.23	3.33	-0.78	3.78	1.69	2.46	0.796	1.62
TAGCCTAGGTCATGCGGGCCAGTTTAGTGTCGGC	3.92	3.15	0.212	1.71	-0.269	3.27	1.32	2.02	-0.211	1.01
TCATATAGGTAAAGGTGAAAATCGAACGATATGA	1.01	1.19	-0.224	1.35	0.0615	3.15	4.11	4.4	4.25	4.59
CCGACTGGGGCAAAGGTTTCCATACTCAGTACGA	-0.478	-0.199	-0.443	0.175	-1.02	3.35	8.18	7.78	8.2	9.01
AGTCAAAGTACATCTAGGTAACGTAAGATATGCT	-0.254	-0.258	-0.145	-0.0982	-0.223	0.359	1.35	0.631	0.46	0.326
ACAGACAGGTGAGTGAAGGTAAATCAGCTGGACG	0.263	-0.325	-0.654	-0.138	-0.427	-0.1	0.739	-0.481	-0.0948	-0.384
CCTTACGGGTCACTGATAGGTTATAGCATTTGGA	5.04	4.27	0.473	3.53	0.0559	5	4.57	4.4	1.47	3.36
CGTCCAAGGTCAGCGAGGTCAGTGAATGCCGAGT	6.31	5.26	1.83	4.28	0.00119	5	3.79	4.78	0.896	3.3
TCTAGTTGGTCACGGAGTTCACACACGACGGGTA	1.65	2.17	2.34	1.88	0.263	2.63	1.88	2.66	3.07	2.99
GCAGTCAGGTGAAACGCAGGTAACTCAGGGTGGC	0.205	-0.0689	-0.816	-0.344	-1.08	0.614	0.152	0.222	-0.525	0.166
GCTAGTTGGTCGGTAAAAGGTCACACACCGGTCG	3.17	4.03	3.77	3.81	0.63	4.74	5.58	6.73	4.85	6.87
GCTAGTTGGTCAGTACAAGGTCACACACCGGTCG	2.58	2.63	2.97	2.59	0.352	3.05	1.38	1.94	0.146	1.33
TCATATAGGGAAATGCTAGGTGAAAGTCCGATCT	1.31	0.732	0.053	0.609	-0.0156	0.83	0.563	2.3	3.82	2.91
TCTATTTGTTGAAGGGCAACCGACGAGTCCGTTT	0.938	1.22	0.754	0.891	1.45	0.93	0.0466	2.21	3.99	3.24
GCATATAGGTCATACAAGGTGAAAGTCCGATTGT	6.4	5.8	2.37	4.27	0.913	5.75	7.36	6.55	4.09	6.05
CCTCGGAGGACAACAGGAGGTCAGACCTGCCAGA	0.836	2.12	2.37	1.52	-0.492	1.96	0.605	0.0936	-0.634	-0.359
CTCGAAAGGTCGTACTCAGGTGAGTATACCAAAC	5.55	4	0.513	3.59	0.9	4.59	2.86	3.85	1.33	2.46
ATCTCTAAGTAAAAGTTCAGTGAATCCCGAGGAT	0.433	1.11	1.36	0.807	1.04	1.6	1.9	3.87	2.04	3.47

Sequence	PBM binding z-score [1]	PBM binding z-score [2]	PBM binding z-score [3]	PBM binding z-score [4]	PBM binding z-score [5]	PBM binding z-score [6]	PBM binding z-score [7]	PBM binding z-score [8]	PBM binding z-score [9]	PBM binding z-score [10]
GGAACGAGGGCAAGTTGATAGCCGAGTTTGATGG	0.943	0.357	-0.311	0.355	-0.62	1.94	0.924	1.09	-0.224	0.405
CGAACGAGGGCATGATTTGATAGCAAATGCCGAT	0.047	-0.148	-0.301	-0.0288	-0.66	0.783	0.992	0.441	0.141	0.0789
AGGATGAGGTTATACGTAGATCAGGGAAGAAAGT	2.42	1.94	0.445	2.03	0.715	2.62	1.16	1.11	0.501	0.724
ATCTCTAGGTAACTAGTTCAGTGAAAGAGAGGAC	0.133	0.11	-0.0189	0.143	0.75	0.794	0.87	0.974	0.417	0.722
TCTTTTAGATCAGCAGGTTAAGAAAGCTGGCCAA	0.304	0.549	-0.247	0.44	0.139	0.889	-0.5	1.65	3.33	2.36
CGAACGAGGGAATGAGTTGATAGCAAATGCCGAT	-0.82	-0.749	-0.474	-1.01	-0.729	-1.17	0.578	-0.457	-0.284	-0.51
TCTGCTAGGTCAGTGGGTCAGCTAACGAGCTGCC	1.49	1.09	-0.548	0.738	0.0153	3.41	5.03	4.53	2.11	3.51
TTACCAAGGTGAAGGTCGATGATCCCTCTGTAGA	1.25	0.976	-0.361	1.1	-0.706	2.27	2.29	3.58	1.74	3.24
TCATATAGGTAAATCCTAGGTGAAAGTCCGATCT	0.916	0.69	-0.094	0.537	-0.0667	1.47	0.85	2.16	3.66	2.72
TTACCAAGGTGAAAGGTCGTTGGTGCACGCCTTG	4.28	3.47	0.325	2.87	-0.67	5.54	8.98	8.05	6.8	8.19
CCGAGTAGGTTATGGGGCTTTCAGGCAACGGTGA	0.104	0.374	-0.409	0.503	-0.205	1.34	1.69	2.5	0.331	1.54
CCTTACGGGTAACTGACAGGTTATAGCATTTGGA	0.183	0.937	9.84e-05	0.454	-0.428	0.56	0.319	0.0456	-0.0329	-0.0443
CGTCCAAGGCCAAGGTCAGTGAAAGAGACTCGAA	1.58	1.15	-0.343	1.21	-0.878	2.04	0.804	0.725	-0.305	0.665
GGACCGAGGGCAAAGTTGATAGCATCTGTCGACG	1.12	0.801	-0.42	0.811	-0.953	2.74	3.41	4.82	2.42	4.42
CCTCGGAGGACAGAAGGTCAGAGCAGTCCGCTTT	1.47	1.7	0.116	1.25	-0.798	2.04	0.114	0.948	-0.57	0.201
TCTCGGAGGACACGAAGGTCCGAGCTTTCCAGAG	0.324	-0.29	-0.723	-0.734	-1.4	0.0732	-0.408	0.645	1.71	1.12
CGCCCAAGGTCATAGGAGGTCAGTGAAGACAGAT	7.29	7.31	4.78	6.09	0.731	5.8	5.24	5.41	2.05	4.11
ATATGTAGGTTAGCTGGGGTCATTCAAACTAGGC	5.07	5.84	3.67	5.17	1.92	5.21	5.74	5.36	2.92	4.91
ATATGTAGGTTAGCTGGTGTCATTCAGACTAGGC	0.789	1.83	-0.106	0.765	0.392	2.74	3.47	2.8	0.962	2.2
ATACCAAGGTGATCCTGAGGTCGTTGATACTAAC	2.37	2.1	0.935	1.98	0.354	2.1	0.744	0.547	0.147	0.197
CCTTACGGGTCACTCGAGGTTATAGCATCGGAGT	5.2	7.76	3.19	5.72	-0.178	5.01	4.03	4.33	1.41	3.01
CCGACTGGGGCGAGGTTACCATAACGCACAGCCA	0.344	0.809	-0.212	0.84	-0.662	1.49	1.16	1.05	-0.243	0.417
GCTGCTAGGTCACCTGATGGTCAGCTAAAGCTCG	3.25	2.4	-0.338	1.66	-0.22	3.22	2.21	2.86	0.569	1.95
TCCCGGAGGACACGAAAGGTCAGAGCTCGACATC	3.13	3.95	2.89	2.93	-0.374	3.45	1.51	2.59	2.05	2.49
